Screens from PubChem.
BCR signal inh – blocks chronic active B-cell receptor signaling | ABC-DLBCL IkBa-CBG/CBR reporter, luminescence ratio, 4 h | Potency, µM (highest dose often 46.1 µM), actives largely listed as inhibitors | hit rate 0.05% among 340,000 | AID 493014; active = well fitted inhibition curve with a large enough effect in the signal ratio, with a control signal flat, not every such curve was filed as active; inconclusive = small, poorly fitted or top-dose-only effect, or effect the other way, or a change in a side signal; the % refers to the signal ratio
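TMD8 human ABC-DLBCL cells with doxycycline-inducible IκBα–green luciferase fusion and unfused red luciferase, in 0.5% FBS medium; compounds up to 46 uM, 4 h at 37C. Green/red luminescence ratio, filter-overlap corrected, fitted to concentration-response curves.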
D1 antagonist – blocks dopamine activation of the human D1 receptor; P21728; activity change, negative = inhibition, % at 10 µM; AID 504652; HEK293 TREx D1 cells, calcium flux, dopamine EC80; hits give low values; hit rate 3.2% among 360,000; in the data active = activity change below about -30%
Target sequence (P21728 whole entry, looked up): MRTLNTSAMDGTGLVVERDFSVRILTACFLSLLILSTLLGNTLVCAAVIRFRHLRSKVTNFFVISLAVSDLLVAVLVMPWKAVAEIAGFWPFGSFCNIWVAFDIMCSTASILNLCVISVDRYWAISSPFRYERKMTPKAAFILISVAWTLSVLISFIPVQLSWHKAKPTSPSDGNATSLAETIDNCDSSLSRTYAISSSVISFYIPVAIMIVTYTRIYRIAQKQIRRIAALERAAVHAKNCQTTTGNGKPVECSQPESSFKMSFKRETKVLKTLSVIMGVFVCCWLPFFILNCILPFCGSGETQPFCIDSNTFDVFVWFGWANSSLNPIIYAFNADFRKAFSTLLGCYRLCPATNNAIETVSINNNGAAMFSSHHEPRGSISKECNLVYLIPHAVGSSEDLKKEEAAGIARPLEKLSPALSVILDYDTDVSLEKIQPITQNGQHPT
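HEK293 T-REx cells expressing inducible, force-coupled D1 receptor; no-wash Ca dye, 30–90 min RT. Cmpd → 180 s read at 1 Hz → EC80 DA → 180 s read.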
D3 ag – activates the human D3 dopamine receptor | D3R DiscoveRx beta-arrestin cells, luminescence, 90 min | max activation, % | hit rate 0.58% among 410,000; in the data active = max activation above about 30%
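Agonist mode: compounds and dopamine controls were applied to plated cells for 90 min at 37 degrees C after an overnight attachment at 1500 cells/well. Luminescent read-out followed 30 - 60 minutes at room temperature with DiscoveRx detection reagent.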
DRD3 antagonist – D3 dopamine receptor (human) antagonism | P35462 | D3R cells, DiscoveRx beta-arrestin luminescence, antagonist mode; hits give low values | max response, negative = inhibition, % | hit rate 2.5% among 360,000 | AID 652054; in the data active = max response below about -50%; inconclusive = no clear call, values can overlap the other calls
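Cells plated overnight at 1500 cells/well, then exposed to library compounds with dopamine controls for 90 minutes at 37 degrees C. DiscoveRx reagent added for 30–60 minutes at room temperature; luminescence read, quantitative HTS format.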
D1 agonist – activates the human D1 dopamine receptor. P21728. HEK293 T-REx D1 cells, calcium flux, agonist mode. activation, % at 2 µM. hit rate 1% among 360,000. AID 504660; in the data active = activation above about 30%
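Inducible HEK293 T-REx D1 cells, force-coupled to calcium signalling, were plated at 4000 cells/well with tetracycline and held overnight at 30 C. After no-wash calcium dye loading, compound-evoked calcium rise over 180 s flagged agonists.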
D1 potentiator – human D1 dopamine receptor positive modulation; P21728; HEK293 TREx D1 cells, calcium flux, dopamine EC20 potentiation; potentiation, % at 10 µM; hit rate 0.036% among 360,000; AID 504651; in the data active = potentiation above about 30%
A number is an active result; – = inactive; ? = inconclusive; · = not tested or not shown; ! = a repeat was not active. Sampled rows, rich in hits. Any-hit rate of the full collection: about 6%.

SMILES	BCR signal inh	D1 antagonist	D3 ag	DRD3 antagonist	D1 agonist	D1 potentiator
CCOC(=O)/C(=C\c1ccc(OC(F)F)cc1)C1=Nn2c(nnc2-c2ccc(Cl)cc2)SC1	?	–	–	-90	–	–
CC(=C\c1ccccc1)/C=C1/SC(=S)N(CC(=O)O)C1=O	·	·	–	·	·	·
CCc1cccc(-n2c(=O)c3cccnc3n2CC(=O)Nc2ccc(OC)c(Cl)c2)c1	·	-63	–	·	–	–
Cc1ccc([C@@H]2CC=C(C(=O)O)[C@H](c3ccc(C(C)(C)C)cc3)N2S(=O)(=O)c2ccc(C)cc2)cc1	?	·	30	–	·	·
CC1CN(C(=O)COC(=O)c2cc(=O)[nH]c3ccccc23)CC(C)O1 (stereo unspecified)	·	·	–	–	·	·
COc1ccc(C(=O)N2CC3(C)CC2CC(C)(C)C3)cc1 (stereo unspecified)	·	-31.5	–	–	–	–
CN(Cc1ccccc1)S(=O)(=O)c1ccc2[nH]c(=O)oc2c1	–	-38	–	–	–	–
Cc1ccc(S(=O)(=O)NCc2nnnn2-c2ccc(F)cc2)cc1	·	·	–	–	·	·
S=C(NCc1ccncc1)Nc1cc(Cl)cc(Cl)c1	–	-31	–	–	–	–
COc1ccc(NC(=O)[C@H](C)NS(=O)(=O)c2ccc(NC(C)=O)cc2)cc1Cl	·	·	–	–	·	·
CCCCC(=O)NC(c1ccccc1)c1ccc2cccnc2c1O (stereo unspecified)	?	–	–	–	–	–
OC(CCN1CCCCC1)(c1ccccc1)c1ccccc1	?	–	–	–	–	–
COc1ccc(S(=O)(=O)NCc2ccc3c(c2)OCO3)cc1C(=O)O	–	–	–	–	–	–
N#Cc1c[nH]n2c(NC3CCCCC3)c(-c3ccccc3F)nc12	·	–	–	·	–	–
CC(C)c1ccc(S(=O)(=O)N2CCN(Cc3cccc(F)c3)CC2)cc1	–	–	–	·	–	–
Cc1csc(SCC(=O)Nc2sc3c(c2C#N)CCC3)n1	–	-31	–	–	–	–
CC(=O)c1ccc(NC(=O)C(C)NCc2ccccc2Cl)cc1 (stereo unspecified)	–	-36	–	–	–	–
CCN1CCN(c2csc3ccc(C)cc3c2=O)CC1	·	–	–	·	–	–
CC(=O)Nc1ccc(CN(C)c2c(C)nc3ccc(C(=O)N(C)Cc4ccccc4)cn23)cc1	·	·	–	–	·	·
CCCNC(=O)C(Cc1ccccc1)NC(=O)c1ccc(C(F)(F)F)cc1 (stereo unspecified)	–	–	–	–	–	–
CCOC(=O)CC(NC(=O)Cn1nnc(-c2ccccc2Cl)n1)c1ccc(OC)cc1 (stereo unspecified)	?	–	–	–	64.5!	–
COc1ccc2oc(=O)c(C(=O)Nc3cccc(C(=O)O)c3)cc2c1	·	–	–	·	–	–
CO/N=C(\Cn1ncc(N2CCCC2)c(Cl)c1=O)c1ccc(Cl)cc1	–	-46	–	–	–	–
COc1cccc(C2CC(C(F)(F)F)n3nc(C(=O)Nc4c(C)n(C)n(-c5ccccc5)c4=O)cc3N2)c1 (stereo unspecified)	–	–	–	-87	–	–
COc1ccc(CNC(=O)CN2C(=O)COc3ccc(S(=O)(=O)N4CCCCCC4)cc32)cc1	·	–	–	·	–	–
SMILES	BCR signal inh	D1 antagonist	D3 ag	DRD3 antagonist	D1 agonist	D1 potentiator
CC1CCCC(NC(=O)CN2CCN(S(=O)(=O)c3cccs3)CC2)C1C (stereo unspecified)	–	-42	–	–	–	–
Cc1c(O)ccc(-c2n[nH]c(C(=O)O)c2-c2nc3ccccc3s2)c1O	–	–	–	–	–	–
CC1CCC(NC(=O)CN2CCN(S(=O)(=O)c3cccs3)CC2)CC1 (stereo unspecified)	–	–	–	–	–	–
COc1ccc(C(=O)COC(=O)c2cc(-c3ccccc3)nc3c(C)cccc23)cc1	·	–	–	·	–	–
COc1ccc(-c2ccc3c(N)c(C(=O)Nc4ccc(C)cc4C)sc3n2)cc1OC	·	–	–	·	–	–
CC1=CC(=O)c2ccccc2C1=O	–	–	–	-53	–	–
O=C(Nc1ccc2c(c1)OCO2)c1ccc[n+]([O-])c1	–	-38.7	–	–	–	–
CSc1ccc(C2=CC(=O)C[C@H](c3ccc4c(c3)OCO4)C2)cc1	–	–	–	-52	–	–
COc1ccc(CNCCC(c2ccc(OC(C)C)cc2)C(C)C)cc1OC (stereo unspecified)	?	–	–	–	35	–
COc1ccc(-c2noc(N3CCC(C(=O)NC(C)c4ccccc4)CC3)n2)cc1 (stereo unspecified)	–	-35	–	–	–	–
Cn1c2ccccc2c2cc(/C=N/NC(=O)c3ccc(O)cc3O)ccc21	?	–	–	–	–	–
Cn1c(=O)c2c(ncn2CC(=O)OCC(=O)NNC(=O)c2ccc(Cl)cc2)n(C)c1=O	?	–	–	-124.0	–	–
COC(=O)c1nc(Nc2cc(F)cc(F)c2)nc(NC2CCCC2)n1	·	–	·	·	–	–
CCc1ccc(NS(=O)(=O)c2ccc3[nH]cc(C(=O)NC4CCCC4)c(=O)c3c2)cc1	·	–	–	·	–	–
COC(=O)c1[nH]c2ccc(Cl)cc2c1NC(=O)CN1CCc2cc(OC)c(OC)cc2C1	–	–	–	?	–	–
C=CCNc1sc(C(=O)c2ccc(C)cc2)c(N)c1C#N	–	–	–	–	–	–
O=C(O)CC1SC(=Nc2ccccc2)N(c2ccccc2)C1=O (stereo unspecified)	–	-30.8	–	–	–	–
COc1cccc(C(=O)C2CCCN(Cc3cn[nH]c3C3CCCCC3)C2)c1 (stereo unspecified)	–	–	–	-86	–	–
Cc1ccc(NCC(O)Cn2cnc3c2c(=O)n(C)c(=O)n3C)cc1 (stereo unspecified)	?	–	–	–	–	–
COC(=O)c1cc(C)nc2c1c(=O)nc(SCc1cccc(C)c1)n2C1CC1	·	–	–	·	–	–
Cc1c(C(=O)N/N=C/c2cccs2)nnn1-c1nonc1N	–	–	36	–	–	–
Nc1c(N(CCC2=CCCCC2)C(=O)COc2ccc(F)cc2Cl)c(=O)[nH]c(=O)n1Cc1ccccc1	·	·	–	-92	·	·
CN(C(=O)c1cccc(NC(=O)Cc2ccc(NC(=O)C3CCCN(C(=O)C4CCC4)C3)cc2)c1)C1CCC1 (stereo unspecified)	·	·	–	–	·	·
CNC(=O)COc1ccc(Nc2nnc(-c3ccc(C)c(S(=O)(=O)NC(C)(C)C)c3)c3ccccc23)cc1	·	-31	–	·	–	–
O=C(CN1CCCCC1)Nc1ccccc1	–	–	–	–	–	–
Cc1[nH]n(-c2cccc(Cl)c2)c(=O)c1-c1ccccc1	?	–	–	-51.9	–	–
O=C(CCC(=O)N1CCOc2ccc(Cl)cc21)NCc1ccccc1	–	–	–	?	–	–
CCN(CC)C(=O)C1=C(C)N(CCC2=CCCCC2)C(=O)C(CC(=O)NCc2cccs2)C1 (stereo unspecified)	·	·	–	–	·	·
Cc1ccc(CNC(=O)c2cn(C)c(=O)c3c2c2ccccc2n3C)o1	–	–	–	–	–	–
